{
  "source": "paper PMC11062922",
  "about": "(Nature Chemical Biology, 2023)",
  "design_in_all_cases": "species or system human, MV4-11 + K-562 + COLO205 + SK-N-BE2 + OVCAR-8",
  "key": {"AURKA": {"tested_on": "AURKA", "conditions": "read-out: apparent Kd, n = 1"}, "BCR": {"tested_on": "BCR", "conditions": "read-out: apparent Kd, n = 1"}, "CAMKK2": {"tested_on": "CAMKK2", "conditions": "read-out: apparent Kd, n = 1"}, "CHEK1": {"tested_on": "CHEK1", "conditions": "read-out: apparent Kd, n = 1"}, "EPHA4": {"tested_on": "EPHA4", "conditions": "read-out: apparent Kd, n = 1"}, "EPHA5": {"tested_on": "EPHA5", "conditions": "read-out: apparent Kd, n = 1"}, "EPHB2": {"tested_on": "EPHB2", "conditions": "read-out: apparent Kd, n = 1"}, "EPHB4": {"tested_on": "EPHB4", "conditions": "read-out: apparent Kd, n = 1"}, "MARK3": {"tested_on": "MARK3", "conditions": "read-out: apparent Kd; compound concentrations: 100 nM and 1000 nM (sheet 'Samples'), CATDS: 8.4864305198955707E-3; n = 1"}, "PRKACA": {"tested_on": "PRKACA", "conditions": "read-out: apparent Kd, n = 1"}, "PRKACB": {"tested_on": "PRKACB", "conditions": "read-out: apparent Kd, n = 1"}, "PRKAG2": {"tested_on": "PRKAG2", "conditions": "read-out: apparent Kd, n = 1"}, "RPS6KA4": {"tested_on": "RPS6KA4", "conditions": "read-out: apparent Kd, n = 1"}, "TNK1": {"tested_on": "TNK1", "conditions": "read-out: apparent Kd, n = 1"}, "TNK2": {"tested_on": "TNK2", "conditions": "read-out: apparent Kd, n = 1"}, "CSNK1D": {"tested_on": "CSNK1D", "conditions": "read-out: apparent Kd, n = 1"}, "MAPK10": {"tested_on": "MAPK10", "conditions": "read-out: apparent Kd; compound concentrations: 100 nM and 1000 nM (sheet 'Samples'), CATDS: 5.7634861461912698E-2; n = 1"}, "MAPK9": {"tested_on": "MAPK9", "conditions": "read-out: apparent Kd; compound concentrations: 100 nM and 1000 nM (sheet 'Samples'), CATDS: 6.8874136988771595E-2; n = 1"}, "[1]": {"conditions": "compound concentrations:100 nM and 1000 nM (sheet 'Samples')"}},
  "note": "Like-named read-outs stand apart in the source and are kept apart here.",
  "data": [
    {"molecule": "O=C1N=C(NCCc2ccc(Cl)cc2)S/C1=C\\c1ccc2ncccc2c1", "note": "[RO4498479-000]", "values": [
      {"measurement": "potency estimated from few doses", "setting": "AURKA; compound concentrations: 100 nM and 1000 nM (sheet 'Samples'), CATDS: 1.0602350822893101E-2", "value": 486, "unit": "nM"},
      {"measurement": "potency estimated from few doses", "setting": "BCR; compound concentrations: 100 nM and 1000 nM (sheet 'Samples'), CATDS: 1.6408594866795901E-2", "value": 215, "unit": "nM"},
      {"measurement": "potency estimated from few doses", "setting": "CAMKK2; compound concentrations: 100 nM and 1000 nM (sheet 'Samples'), CATDS: 9.9016852028132405E-3", "value": 568, "unit": "nM"},
      {"measurement": "potency estimated from few doses", "setting": "CHEK1; compound concentrations: 100 nM and 1000 nM (sheet 'Samples'), CATDS: 7.8682297996918397E-3", "value": 1070, "unit": "nM"},
      {"measurement": "potency estimated from few doses", "setting": "EPHA4; compound concentrations: 100 nM and 1000 nM (sheet 'Samples'), CATDS: 1.4543255052935199E-2", "value": 263, "unit": "nM"},
      {"measurement": "potency estimated from few doses", "setting": "EPHA5; compound concentrations: 100 nM and 1000 nM (sheet 'Samples'), CATDS: 2.0414571032165901E-2", "value": 153, "unit": "nM"},
      {"measurement": "potency estimated from few doses", "setting": "EPHB2; compound concentrations: 100 nM and 1000 nM (sheet 'Samples'), CATDS: 1.7636169639023699E-2", "value": 191, "unit": "nM"},
      {"measurement": "potency estimated from few doses", "setting": "EPHB4; compound concentrations: 100 nM and 1000 nM (sheet 'Samples'), CATDS: 2.15431657098582E-2", "value": 141, "unit": "nM"},
      {"measurement": "potency estimated from few doses", "setting": "MARK3", "value": 848, "unit": "nM"},
      {"measurement": "potency estimated from few doses", "setting": "PRKACA; compound concentrations: 100 nM and 1000 nM (sheet 'Samples'), CATDS: 8.4640851007318392E-3", "value": 854, "unit": "nM"},
      {"measurement": "potency estimated from few doses", "setting": "PRKACB; compound concentrations: 100 nM and 1000 nM (sheet 'Samples'), CATDS: 9.3487346254019794E-3", "value": 654, "unit": "nM"},
      {"measurement": "potency estimated from few doses", "setting": "PRKAG2; compound concentrations: 100 nM and 1000 nM (sheet 'Samples'), CATDS: 1.04447346657642E-2", "value": 503, "unit": "nM"},
      {"measurement": "potency estimated from few doses", "setting": "RPS6KA4; compound concentrations: 100 nM and 1000 nM (sheet 'Samples'), CATDS: 7.6189107816006501E-3", "value": 1190, "unit": "nM"},
      {"measurement": "potency estimated from few doses", "setting": "TNK1; compound concentrations: 100 nM and 1000 nM (sheet 'Samples'), CATDS: 1.8006750719606699E-2", "value": 185, "unit": "nM"},
      {"measurement": "potency estimated from few doses", "setting": "TNK2; compound concentrations: 100 nM and 1000 nM (sheet 'Samples'), CATDS: 1.88242032678454E-2", "value": 173, "unit": "nM"}
    ]},
    {"molecule": "CCn1c(-c2nonc2N)nc2c(C#CC(C)(C)O)nc(OCCN)cc21.CCn1c(-c2nonc2N)nc2c(C#CC(C)(C)O)nc(OCCN)cc21.Cl.Cl", "note": "[GSK902056A]", "values": [
      {"measurement": "potency estimated from few doses", "setting": "PRKACA; [1]", "value": 1200, "unit": "nM"},
      {"measurement": "potency estimated from few doses", "setting": "PRKACB; [1]", "value": 1000, "unit": "nM"}
    ]},
    {"molecule": "Cl.NCc1ccc(-c2nc(-c3ccc(Cl)c(O)c3)c(-c3ccncc3)[nH]2)cc1", "note": "[SB-476429-A]", "values": [
      {"measurement": "potency estimated from few doses", "setting": "CSNK1D; [1]", "value": 1290, "unit": "nM"}
    ]},
    {"molecule": "CCn1c(-c2nonc2N)nc2c(-c3ccccc3)ncc(OCCCN)c21.CCn1c(-c2nonc2N)nc2c(-c3ccccc3)ncc(OCCCN)c21.O=C(O)C(F)(F)F.O=C(O)C(F)(F)F", "note": "[GSK260205A]", "values": [
      {"measurement": "potency estimated from few doses", "setting": "CSNK1D; compound concentrations: 100 nM and 1000 nM (sheet 'Samples'), CATDS: 4.20751700104477E-2", "value": 469, "unit": "nM"},
      {"measurement": "potency estimated from few doses", "setting": "PRKACA; compound concentrations: 100 nM and 1000 nM (sheet 'Samples'), CATDS: 2.90938755589953E-2", "value": 1480, "unit": "nM"},
      {"measurement": "potency estimated from few doses", "setting": "PRKACB; compound concentrations: 100 nM and 1000 nM (sheet 'Samples'), CATDS: 3.9372517693277299E-2", "value": 557, "unit": "nM"}
    ]},
    {"molecule": "COc1cccc2c(-c3ccncc3)c(-c3ccc(F)cc3)nn12", "note": "[GW468513X]", "values": [
      {"measurement": "potency estimated from few doses", "setting": "CSNK1D; compound concentrations: 100 nM and 1000 nM (sheet 'Samples'), CATDS: 0.14597424406190301", "value": 52, "unit": "nM"},
      {"measurement": "potency estimated from few doses", "setting": "MAPK10", "value": 346, "unit": "nM"},
      {"measurement": "potency estimated from few doses", "setting": "MAPK9", "value": 218, "unit": "nM"}
    ]},
    {"molecule": "Cl.Cl.NCC(C(=O)Nc1cc(Br)c(-c2ccnc3[nH]ccc23)s1)c1ccccc1.NCC(C(=O)Nc1cc(Br)c(-c2ccnc3[nH]ccc23)s1)c1ccccc1", "note": "(stereo not shown) [GSK1269851A]", "values": [
      {"measurement": "potency estimated from few doses", "setting": "AURKA; [1]", "value": 768, "unit": "nM"},
      {"measurement": "potency estimated from few doses", "setting": "BCR; [1]", "value": 90.4, "unit": "nM"},
      {"measurement": "potency estimated from few doses", "setting": "CAMKK2; [1]", "value": 1310, "unit": "nM"},
      {"measurement": "potency estimated from few doses", "setting": "CHEK1; [1]", "value": 1700, "unit": "nM"},
      {"measurement": "potency estimated from few doses", "setting": "EPHA4; [1]", "value": 510, "unit": "nM"},
      {"measurement": "potency estimated from few doses", "setting": "EPHA5; [1]", "value": 74.9, "unit": "nM"},
      {"measurement": "potency estimated from few doses", "setting": "EPHB2; [1]", "value": 94.9, "unit": "nM"},
      {"measurement": "potency estimated from few doses", "setting": "EPHB4; [1]", "value": 54.6, "unit": "nM"},
      {"measurement": "potency estimated from few doses", "setting": "PRKACB; [1]", "value": 1920, "unit": "nM"},
      {"measurement": "potency estimated from few doses", "setting": "PRKAG2; [1]", "value": 111, "unit": "nM"},
      {"measurement": "potency estimated from few doses", "setting": "TNK1; [1]", "value": 62.7, "unit": "nM"},
      {"measurement": "potency estimated from few doses", "setting": "TNK2; [1]", "value": 46.6, "unit": "nM"}
    ]},
    {"molecule": "CCn1c(-c2nonc2N)nc2c(C#CC(C)(C)O)nc(OC[C@@H](N)c3ccccc3)cc21", "note": "[GSK938890A]", "values": [
      {"measurement": "potency estimated from few doses", "setting": "PRKACA; compound concentrations: 100 nM and 1000 nM (sheet 'Samples'), CATDS: 0.21319960399835", "value": 22.6, "unit": "nM"},
      {"measurement": "potency estimated from few doses", "setting": "PRKACB; compound concentrations: 100 nM and 1000 nM (sheet 'Samples'), CATDS: 0.177486762785802", "value": 30.8, "unit": "nM"}
    ]},
    {"molecule": "CN1C[C@@H]2Cn3c(c(C4=C(c5cn(C)c6ccccc56)C(=O)NC4=O)c4ccccc43)C[C@H]2C1.Cl", "note": "[RO0320234-001]", "values": [
      {"measurement": "potency estimated from few doses", "setting": "AURKA; [1]", "value": 368, "unit": "nM"},
      {"measurement": "potency estimated from few doses", "setting": "BCR; [1]", "value": 57.1, "unit": "nM"},
      {"measurement": "potency estimated from few doses", "setting": "CAMKK2; [1]", "value": 1430, "unit": "nM"},
      {"measurement": "potency estimated from few doses", "setting": "CHEK1; [1]", "value": 1280, "unit": "nM"},
      {"measurement": "potency estimated from few doses", "setting": "EPHA4; [1]", "value": 321, "unit": "nM"},
      {"measurement": "potency estimated from few doses", "setting": "EPHA5; [1]", "value": 207, "unit": "nM"},
      {"measurement": "potency estimated from few doses", "setting": "EPHB2; [1]", "value": 52.9, "unit": "nM"},
      {"measurement": "potency estimated from few doses", "setting": "EPHB4; [1]", "value": 15.9, "unit": "nM"},
      {"measurement": "potency estimated from few doses", "setting": "RPS6KA4; [1]", "value": 1630, "unit": "nM"},
      {"measurement": "potency estimated from few doses", "setting": "TNK1; [1]", "value": 9.27, "unit": "nM"},
      {"measurement": "potency estimated from few doses", "setting": "TNK2; [1]", "value": 84.4, "unit": "nM"}
    ]}
  ]
}
